In the library only some 9.3% were active in any assay of this set; here they are far more common.
Vaccinia mCherry – vaccinia inhibition (mCherry reporter); 310,000 tested, 0.63% active; AID 720579; Potency, µM (highest dose often 36.5 µM), for inactives: at the highest dose activity change, negative = inhibition, most hits filed as inhibitors; Vaccinia virus mCherry reporter infection, fluorescence; calls by dose curve; tested in A549 cells; further: potency means the concentration at half of the fitted maximal effect; nearly all actives have a fitted effect of over 35% in size
HCMV inh – blocks human cytomegalovirus replication; HFF cells, HCMV-luciferase reporter, 72 h; stronger effect = lower value; activity change, negative = inhibition, % at 57.5 µM; 410,000 tested, 4.5% active; in the data active means activity change below about -60%; inconclusive means no clear call, values can overlap the other calls; inactive means above about -39%
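Inhibition of viral replication was scored as loss of reporter luminescence in HFFs infected with HCMV-luciferase (MOI 1 PFU/cell) for 72 h; compounds tested at 2 doses, normalized to buffer and Salinomycin controls.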
FMDV inh – antivirals against foot and mouth disease virus; FMDV antiviral cell-based qHTS; Potency, µM (top dose mostly 57.9 µM), without a hit: at the highest dose activity change, negative = inhibition, usual class: inhibitors; 410,000 tested, 1.2% active; AID 1159524; calls by dose curve; tested in HEK293T cells; further: read-out not given here; potency means the concentration at half of the fitted maximal effect; nearly all actives have a fitted effect of over 45% in size
Sm TGR block – blocks Schistosoma mansoni thioredoxin glutathione reductase; Q962Y6; purified TGR, DTNB reduction, TNB absorbance 405 nm; Potency, µM (top dose mostly 114 µM), without a hit: top-dose activity change, negative = inhibition, hits mostly inhibitors; 360,000 tested, 3% active; AID 485364; further: potency means the concentration at half of the fitted maximal effect; nearly all actives have a fitted effect of over 60% in size
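Kinetic colorimetric format: TGR-catalysed, NADPH-driven DTNB reduction monitored via TNB absorbance. Enzyme dispensed at 20 nM; compound exposure 15 min at room temperature before reaction start.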
HCV inhibitor – HCV inhibition; Huh7.5.1 HCVcc-Cre infection, luciferase reporter, 44 h; Potency, µM (titrated, usually from 41.8 µM), without a hit: at the top dose activity change, negative = inhibition, actives largely listed as inhibitors; 340,000 tested, 3.4% active; AID 651820; further: potency means the concentration at half of the fitted maximal effect
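Seed cells (1,000/well) for 4 h; treat with compound and infect with HCVcc-Cre, moi about 0.5. Incubate 44 h, then detect luciferase activity.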
Vaccinia Venus – vaccinia inhibition (Venus reporter) | AID 720580 | Potency, µM (titrated, usually from 36.5 µM), without a hit: top-dose activity change, negative = inhibition, usual class: inhibitors | Vaccinia virus Venus reporter expression, fluorescence | 330,000 tested, 0.46% active; calls by dose curve; tested in A549 cells; further: potency means the concentration at half of the fitted maximal effect; nearly all actives have a fitted effect of over 30% in size
Numbers without * were called inactive; i = inactive; ? = inconclusive; . = not tested or not shown; [ ] = another dose, or the depositor's remark. Unless noted, the call rests on the fitted dose curve; in most records, active means well fitted curve in the direction sought with a large enough effect; inconclusive means small, poorly fitted or top-dose-only effect, or another doubt; inactive means no such curve, though single readings can be large; an effect the other way counts as inactive or inconclusive. On the % scale 0 is the no-effect control and ±100 the full control effect.

SMILES	Vaccinia mCherry	HCMV inh	FMDV inh	Sm TGR block	HCV inhibitor	Vaccinia Venus
CC(=O)c1c(C)[nH]c(C(=O)COc2ccc3ccc(=O)oc3c2)c1C	-25%	-10	28µM*	-6%	8.9µM*	-24%
COc1ccc(C(=O)N2CCc3cc4c(cc3C2C)OCCCO4)cc1 (configuration not stated)	-29%	-8	?	-17%	1.6µM*	-22%
C#CCOCCOCCOCCNc1nc(N2CCN(C(=O)CCCCCCCCCCNC(=O)[C@H](CO)n3cc(CCCSC)nn3)CC2)nc(N2CCN(C(=O)CCCCCCCCCCNC(=O)[C@H](CO)n3cc(CCCSC)nn3)CC2)n1	?	-71*	-10%	-27%	10%	?
COc1ccc(OC)c(NC(=O)CSc2ncnc3c2cnn3-c2ccccc2Cl)c1	.	.	7.9µM*	?	0.89µM*	.
O=C(CSc1nc(-c2ccc(F)cc2)cc(C(F)(F)F)n1)Nc1ccc2c(c1)OCO2	-4%	-6	-17%	0%	?	-11%
COc1cccc(-n2sc3c(c2=S)-c2cc(OC)ccc2NC3(C)C)c1	?	-24	-28%	0%	10µM*	?
COc1ccc(-c2nc(-c3ccccc3)nc3ccccc23)cc1	.	-9	.	.	.	.
CC(C)(C)c1ccc(O)c(N=Cc2c(O)ccc3ccccc23)c1	?	-92*	-24%	-22%	?	-26%
CC(C)n1c2ccccc2c2nc3ccccc3nc21	-2%	-18	-28%	11%	13µM*	-11%
COc1cc(OC)cc(C(=O)N2CCN(c3ccccc3F)CC2)c1	-9%	-35	31%	20%	?	?
Cc1ccc(Cl)cc1N1CCN(CCNC(=O)Nc2ccc(Cl)cc2)CC1	-17%	-90*	?	-1%	.	-19%
O=C(O)/C=C\C(=O)Nc1ccccc1C(=O)N1CCN(c2ccc(Cl)cc2)CC1	.	39	-22%	50µM*	7%	-16%
CC(C)(C)C(=O)Nc1c(C(=O)N2CCN(c3ccc(F)cc3)CC2)oc2ccccc12	-11%	-82*	22%	0%	.	-15%
O=[n+]1c2c(n([O-])c3cc(Cl)ccc31)CCCC2	.	-28	-23%	-25%	-2%	11%
CC(C)CCN(C(=S)Nc1cccc(F)c1)C1CCN(C(C)C)CC1	-22%	-32	-21%	4%	11µM*	-22%
C[C@H]1CN([C@@H](C)CO)S(=O)(=O)c2ccc(C#CC3CC3)cc2O[C@H]1CN(C)C(=O)c1cccnc1	-12%	-34	19%	.	.	-9%
COc1ccc(C(=O)Nc2ccc(C3=NNC(=O)CC3C)cc2NC(=O)c2ccc(OC)cc2)cc1 (configuration not stated)	?	8	0%	4%	10µM*	-14%
CN(C)CCCN(C(=O)c1ccc2c(c1)CCCC2)c1nc2ccc(F)cc2s1	?	-29	-6%	-10%	7.9µM*	?
CCOC(=O)c1sc(NC(=O)c2cc(-c3ccccc3)nc3ccccc23)c(C#N)c1C	-4%	-95*	?	-14%	8%	-21%
CCC(=O)N1CCCc2cc(S(=O)(=O)N3CCC(C(=O)Nc4cccc(Cl)c4)CC3)ccc21	-20%	0	-23%	-1%	.	-16%
O=C(CN1CCCC1)c1ccccc1	i	.	.	.	.	-13%
c1ccc(C2CCC3(CC2)Oc2ccccc2C2CC(c4cccnc4)=NN23)cc1 (configuration not stated)	.	.	.	?	1%	.
CC(C)(CNC(=O)c1cccc(NS(=O)(=O)c2ccc(Br)cc2)c1)N1CCOCC1	-9%	7	-15%	57%	?	-11%
COc1ccc(NC(=O)CCN2C(=O)NC3(CCCC3)C2=O)cc1Cl	.	5	-14%	2%	0%	.
COc1ccc(-c2csc(NC(=O)COC(=O)Cc3ccccc3)n2)cc1OC	.	.	.	-8%	-11%	.
O=C(Nc1ccc2c(c1)OCCO2)C(c1ccc(C(F)(F)F)cc1)n1c(=O)c(-c2cc3ccccc3[nH]2)nc2ccccc21 (configuration not stated)	-14%	20	-3%	.	.	?
